# Measurements published in PubChem BioAssay AID1159580 (chemical genetic matrix, 2015).
# Where “and” joins values, the source holds several entries; their conditions need not be identical. Equal values may be shown once. In all, about 5,500 compounds went through this assay and about 2,000 (36%) were called active. Roughly 18% stayed inconclusive and do not appear here. This is one part of the list. Unmarked numbers belong to inactive results. Rule as the data show it: active = normalized growth mostly below about 0.91 (no sharp cut-off); inconclusive = no clear call, values can overlap the other calls; inactive = mostly above about 0.92.
# Test: chemical genetic growth profiling, strain panel (AID 1159580);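 also: tested at 20 µM; growth read once vehicle control cultures reached saturation at 30 °C; 1 = growth at the plate median or of vehicle wells; lower values mean less growth of the strain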
# Settings: S. cerevisiae deletion strains, growth OD
structure (smiles),measurement,setting,value
CS(=O)(=O)OCCCCOS(C)(=O)=O,normalized growth,"locus YAL013W, strain DEP1, stronger effect = lower value",0.954
same,normalized growth,"locus YAL021C, strain ccr4, stronger effect = lower value",0.999
same,normalized growth,"locus YAL026C, strain drs2, stronger effect = lower value",1.02
same,normalized growth,"locus YAL030W, strain snc1, stronger effect = lower value",1.03
same,normalized growth,"locus YBL061C, strain skt5, stronger effect = lower value",1.01
same,normalized growth,"locus YBR009C, strain hhf1, stronger effect = lower value",1.11 [resistant] (active)
same,normalized growth,"locus YBR021W, strain FUR4, stronger effect = lower value",1.01
same,normalized growth,"locus YBR023C, strain chs3, stronger effect = lower value",1.01
same,normalized growth,"locus YBR171W, strain sec66, stronger effect = lower value",1.03
same,normalized growth,"locus YBR229C, strain ROT2, stronger effect = lower value",0.994
same,normalized growth,"locus YBR231C, strain swc5, stronger effect = lower value",0.993
same,normalized growth,"locus YBR279W, strain paf1, stronger effect = lower value",1.01
same,normalized growth,"locus YCL011C, strain gbp2, stronger effect = lower value",1.04
same,normalized growth,"locus YCL016C, strain dcc1, stronger effect = lower value",1.05
same,normalized growth,"locus YCL029C, strain bik1, stronger effect = lower value",0.956
same,normalized growth,"locus YCL069W, strain vba3, stronger effect = lower value",1.03
same,normalized growth,"locus YCR088W, strain abp1, stronger effect = lower value",1.02
same,normalized growth,"locus YDL005C, strain med2, stronger effect = lower value",1.01
same,normalized growth,"locus YDL035C, strain GPR1, stronger effect = lower value",1.02
same,normalized growth,"locus YDL040C, strain nat1, stronger effect = lower value",1
same,normalized growth,"locus YDL074C, strain BRE1, stronger effect = lower value",0.901
same,normalized growth,"locus YDL101C, strain DUN1, stronger effect = lower value",0.948
same,normalized growth,"locus YDL185W, strain tfp1, stronger effect = lower value",0.918
same,normalized growth,"locus YDL192W, strain arf1, stronger effect = lower value",0.942
same,normalized growth,"locus YDR001C, strain nth1, stronger effect = lower value",1.01
same,normalized growth,"locus YDR069C, strain doa4, stronger effect = lower value",1.02
same,normalized growth,"locus YDR101C, strain arx1, stronger effect = lower value",0.961
same,normalized growth,"locus YDR137W, strain rgp1, stronger effect = lower value",1.03
same,normalized growth,"locus YDR159W, strain sac3, stronger effect = lower value",0.996
same,normalized growth,"locus YDR162C, strain NBP2, stronger effect = lower value",0.961
same,normalized growth,"locus YDR195W, strain ref2",0.973
same,normalized growth,"locus YDR297W, strain sur2, stronger effect = lower value",1.05
same,normalized growth,"locus YDR318W, strain mcm21, stronger effect = lower value",0.962
same,normalized growth,"locus YDR334W, strain swr1, stronger effect = lower value",1.01
same,normalized growth,"locus YDR335W, strain msn5, stronger effect = lower value",1.04
same,normalized growth,"locus YDR388W, stronger effect = lower value",0.963
same,normalized growth,"locus YDR392W, strain spt3, stronger effect = lower value",1.04
same,normalized growth,"locus YDR502C, strain sam2, stronger effect = lower value",0.973
same,normalized growth,"locus YEL003W, strain gim4, stronger effect = lower value",1.03
same,normalized growth,"locus YEL037C, strain rad23, stronger effect = lower value",1.02
same,normalized growth,"locus YEL061C, strain CIN8 (second series), stronger effect = lower value",1.01
same,normalized growth,"locus YEL061C, strain CIN8, stronger effect = lower value",0.979
same,normalized growth,"locus YER015W, strain faa2, stronger effect = lower value",0.998
same,normalized growth,"locus YER016W, strain bim1, stronger effect = lower value",1.03
same,normalized growth,"locus YER110C, stronger effect = lower value",0.93
same,normalized growth,"locus YER111C, strain swi4, stronger effect = lower value",1.02
same,normalized growth,"locus YER155C, strain BEM2 (second series), stronger effect = lower value",1.02
same,normalized growth,"locus YER155C, strain BEM2, stronger effect = lower value",1
same,normalized growth,"locus YER167W, strain BCK2, stronger effect = lower value",1.01
same,normalized growth,"locus YFR010W, strain ubp6, stronger effect = lower value",0.996
same,normalized growth,"locus YGL078C, strain dbp3, stronger effect = lower value",0.987
same,normalized growth,"locus YGL086W, strain mad1, stronger effect = lower value",0.954
same,normalized growth,"locus YGL167C, strain pmr1, stronger effect = lower value",1.05
same,normalized growth,"locus YGL173C, strain kem1, stronger effect = lower value",1.01
same,normalized growth,"locus YGL227W, strain vid30, stronger effect = lower value",1.02
same,normalized growth,"locus YGL240W, strain doc1, stronger effect = lower value",1.05
same,normalized growth,"locus YGL248W, strain PDE1, stronger effect = lower value",0.95
same,normalized growth,"locus YGL253W, strain hxk2, stronger effect = lower value",1.03
same,normalized growth,"locus YGR078C, strain PAC10, stronger effect = lower value",0.935
same,normalized growth,"locus YGR135W, strain pre9, stronger effect = lower value",0.934
same,normalized growth,"locus YGR252W, strain gcn5, stronger effect = lower value",0.861
same,normalized growth,"locus YHR013C, strain ard1, stronger effect = lower value",1.09
same,normalized growth,"locus YHR027C, strain rpn1, stronger effect = lower value",1
same,normalized growth,"locus YHR030C, strain SLT2, stronger effect = lower value",0.979 and 1
same,normalized growth,"locus YHR079C, strain IRE1 (second series), stronger effect = lower value",0.952
same,normalized growth,"locus YHR079C, strain IRE1, stronger effect = lower value",0.994
same,normalized growth,"locus YHR094C, strain hxt1, stronger effect = lower value",0.981
same,normalized growth,"locus YHR129C, strain ARP1, stronger effect = lower value",0.969
same,normalized growth,"locus YHR142W, strain chs7, stronger effect = lower value",1.07
same,normalized growth,"locus YHR200W, strain rpn10, stronger effect = lower value",0.948
same,normalized growth,"locus YIL066C, strain RNR3, stronger effect = lower value",1
same,normalized growth,"locus YIL073C, strain SPO22, stronger effect = lower value",0.907
same,normalized growth,"locus YIL125W, strain kgd1, stronger effect = lower value",0.981
same,normalized growth,"locus YIR030C, strain dcg1, stronger effect = lower value",0.962
same,normalized growth,"locus YJL092W, strain hpr5, stronger effect = lower value",1.03
same,normalized growth,"locus YJL095W, strain BCK1 (second series), stronger effect = lower value",1.05
same,normalized growth,"locus YJL095W, strain BCK1, stronger effect = lower value",0.833 and 0.987
same,normalized growth,"locus YJL115W, strain asf1, stronger effect = lower value",1.01
same,normalized growth,"locus YJL129C, strain trk1, stronger effect = lower value",0.999
same,normalized growth,"locus YJL134W, strain LCB3, stronger effect = lower value",0.986
same,normalized growth,"locus YJL154C, strain vps35, stronger effect = lower value",1.02
same,normalized growth,"locus YJL164C, strain tpk1, stronger effect = lower value",1.09 [resistant] (active)
same,normalized growth,"locus YJL166W, strain qcr8, stronger effect = lower value",1.01
same,normalized growth,"locus YJL168C, strain set2, stronger effect = lower value",0.955
same,normalized growth,"locus YJL187C, strain SWE1 (second series), stronger effect = lower value",0.933
same,normalized growth,"locus YJL187C, strain SWE1, stronger effect = lower value",1.03
same,normalized growth,"locus YJR043C, strain POL32, stronger effect = lower value",1.01
same,normalized growth,"locus YJR066W, strain TOR1, stronger effect = lower value",0.985
same,normalized growth,"locus YKL009W, strain mrt4, stronger effect = lower value",0.967
same,normalized growth,"locus YKL068W, stronger effect = lower value",0.99
same,normalized growth,"locus YKL085W, strain MDH1 (second series), stronger effect = lower value",0.975
same,normalized growth,"locus YKL085W, strain MDH1, stronger effect = lower value",0.975
same,normalized growth,"locus YKL160W, strain elf1, stronger effect = lower value",1.05
same,normalized growth,"locus YKL190W, strain CNB1, stronger effect = lower value",0.977
same,normalized growth,"locus YKR001C, strain vps1, stronger effect = lower value",0.89 (active)
same,normalized growth,"locus YKR026C, strain gcn3, stronger effect = lower value",1.02
same,normalized growth,"locus YKR091W, strain srl3, stronger effect = lower value",1.03
same,normalized growth,"locus YLL001W, strain dnm1, stronger effect = lower value",1.03
same,normalized growth,"locus YLL026W, stronger effect = lower value",1.03
same,normalized growth,"locus YLL041C, strain sdh2, stronger effect = lower value",1.02
same,normalized growth,"locus YLR027C, strain aat2, stronger effect = lower value",1.04
same,normalized growth,"locus YLR039C, strain RIC1, stronger effect = lower value",0.985
same,normalized growth,"locus YLR058C, strain SHM2, stronger effect = lower value",0.969
same,normalized growth,"locus YLR102C, strain apc9, stronger effect = lower value",0.972
same,normalized growth,"locus YLR113W, strain HOG1, stronger effect = lower value",0.961
same,normalized growth,"locus YLR221C, strain rsa3, stronger effect = lower value",1.07
same,normalized growth,"locus YLR258W, strain gsy2, stronger effect = lower value",1.07
same,normalized growth,"locus YLR262C, strain YPT6 (second series), stronger effect = lower value",1.04
same,normalized growth,"locus YLR262C, strain YPT6, stronger effect = lower value",1.02
same,normalized growth,"locus YLR268W, strain sec22, stronger effect = lower value",0.95
same,normalized growth,"locus YLR320W, strain mms22, stronger effect = lower value",0.999
same,normalized growth,"locus YLR330W, strain CHS5, stronger effect = lower value",0.957
same,normalized growth,"locus YLR342W, strain FKS1 (second series), stronger effect = lower value",1.08
same,normalized growth,"locus YLR342W, strain FKS1, stronger effect = lower value",1.02
same,normalized growth,"locus YLR357W, strain rsc2, stronger effect = lower value",1.05
same,normalized growth,"locus YLR370C, strain arc18, stronger effect = lower value",1.03
same,normalized growth,"locus YLR371W, strain rom2, stronger effect = lower value",0.939
same,normalized growth,"locus YLR384C, strain iki3, stronger effect = lower value",1.01
same,normalized growth,"locus YLR418C, strain cdc73, stronger effect = lower value",0.872
same,normalized growth,"locus YML016C, strain PPZ1, stronger effect = lower value",0.981
same,normalized growth,"locus YML032C, strain rad52, stronger effect = lower value",0.97
same,normalized growth,"locus YML120C, strain ndi1, stronger effect = lower value",1.03
same,normalized growth,"locus YML124C, strain tub3, stronger effect = lower value",0.967
same,normalized growth,"locus YMR058W, strain fet3, stronger effect = lower value",1.01
same,normalized growth,"locus YMR078C, strain ctf18, stronger effect = lower value",0.942
same,normalized growth,"locus YMR125W, strain sto1, stronger effect = lower value",1.03
same,normalized growth,"locus YMR129W, stronger effect = lower value",1.02
same,normalized growth,"locus YMR205C, strain PFK2, stronger effect = lower value",1.01
same,normalized growth,"locus YMR223W, strain ubp8, stronger effect = lower value",0.934
same,normalized growth,"locus YMR231W, strain pep5, stronger effect = lower value",1.02
same,normalized growth,"locus YMR307W, strain GAS1, stronger effect = lower value",0.984
same,normalized growth,"locus YNL067W, strain RPL9B, stronger effect = lower value",0.928
same,normalized growth,"locus YNL071W, strain lat1, stronger effect = lower value",1.01
same,normalized growth,"locus YNL128W, strain TEP1, stronger effect = lower value",0.909
same,normalized growth,"locus YNL153C, strain GIM3, stronger effect = lower value",0.938
same,normalized growth,"locus YNL183C, strain NPR1, stronger effect = lower value",0.932
same,normalized growth,"locus YNL209W, strain ssb2, stronger effect = lower value",1.01
same,normalized growth,"locus YNL233W, strain BNI4, stronger effect = lower value",0.889
same,normalized growth,"locus YNL248C, strain rpa49, stronger effect = lower value",1.06
same,normalized growth,"locus YNL250W, strain rad50, stronger effect = lower value",0.964
same,normalized growth,"locus YNL271C, strain bni1, stronger effect = lower value",0.955
same,normalized growth,"locus YNL298W, strain CLA4, stronger effect = lower value",0.979
same,normalized growth,"locus YNL307C, strain MCK1, stronger effect = lower value",0.963
same,normalized growth,"locus YNL322C, strain KRE1 (second series), stronger effect = lower value",1.04
same,normalized growth,"locus YNR049C, strain mso1, stronger effect = lower value",1.02
same,normalized growth,"locus YNR052C, strain pop2, stronger effect = lower value",0.908 (active)
same,normalized growth,"locus YOL006C, strain TOP1, stronger effect = lower value",0.696
same,normalized growth,"locus YOL012C, strain htz1",0.364
same,normalized growth,"locus YOL147C, strain pex11, stronger effect = lower value",0.972
same,normalized growth,"locus YOR001W, strain rrp6, stronger effect = lower value",1.03
same,normalized growth,"locus YOR061W, strain CKA2, stronger effect = lower value",0.987
same,normalized growth,"locus YOR069W, strain VPS5, stronger effect = lower value",0.986
same,normalized growth,"locus YOR070C, strain gyp1, stronger effect = lower value",1.01
same,normalized growth,"locus YOR080W, strain dia2, stronger effect = lower value",1.05
same,normalized growth,"locus YOR083W, strain WHI5, stronger effect = lower value",1.05
same,normalized growth,"locus YOR106W, strain vam3, stronger effect = lower value",1.03
same,normalized growth,"locus YOR136W, strain idh2, stronger effect = lower value",0.977
same,normalized growth,"locus YOR144C, strain elg1, stronger effect = lower value",0.984
same,normalized growth,"locus YOR184W, strain ser1, stronger effect = lower value",0.989
same,normalized growth,"locus YOR231W, strain MKK1, stronger effect = lower value",1
same,normalized growth,"locus YOR265W, strain rbl2, stronger effect = lower value",1.01
same,normalized growth,"locus YOR270C, strain vph1, stronger effect = lower value",1.07
same,normalized growth,"locus YOR290C, strain snf2, stronger effect = lower value",1.06
same,normalized growth,"locus YOR316C, strain cot1, stronger effect = lower value",0.972
same,normalized growth,"locus YPL051W, strain arl3, stronger effect = lower value",1.02
same,normalized growth,"locus YPL078C, strain atp4, stronger effect = lower value",1.02
same,normalized growth,"locus YPL106C, strain sse1, stronger effect = lower value",1.05
same,normalized growth,"locus YPL240C, strain hsp82, stronger effect = lower value",1.02
same,normalized growth,"locus YPL256C, strain CLN2, stronger effect = lower value",0.99
same,normalized growth,"locus YPR119W, strain clb2, stronger effect = lower value",0.951
same,normalized growth,"locus YPR141C, strain kar3, stronger effect = lower value",0.957
same,normalized growth,"locus YPR163C, strain tif3, stronger effect = lower value",0.962
same,normalized growth,"locus YPR167C, strain met16, stronger effect = lower value",0.975
same,normalized growth,"strain wtn01, stronger effect = lower value",0.953
